Screens as filed in PubChem BioAssay.
TIM10 inh: growth inhibitors of isogenic TIM10 control yeast, primary screen, counter-screen for tim10-1 yeast inhibitor project, luminescence, uHTS; S. cerevisiae TIM10 strain growth, BacTiter-Glo luminescence, 24 h; inhibition, % at 10 µM; hit rate 1.4% among 330,000; AID 463195, 2010;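 active means inhibition of 40% or more at the single tested concentration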;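 further: wild-type TIM10 isogenic control strain grown at permissive 25 °C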
NALP1 inh: NALP1 inflammasome inhibitors in reconstituted yeast, colorimetric, S. cerevisiae, triplicate retest | S. cerevisiae NALP1/ASC/caspase-1 growth, X-gal OD620, 72 h | inhibition, % at 10 µM | hit rate 0.61% among 280,000; in the data active means inhibition mostly above about 24%, no sharp cut-off; inactive means mostly below about 32%
tim10-1 inh: growth inhibitors of tim10-1 mutant yeast, primary screen, luminescence, uHTS; AID 463190, 2010; inhibition, % at 20 µM; hit rate 2.2% among 330,000; S. cerevisiae tim10-1 ts strain growth, BacTiter-Glo, 24 h;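 active means inhibition of at least 40%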;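 further: mutant grown at 25 °C; 0% = DMSO wells with yeast and 100% = wells holding no yeast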
NALP3 yeast inh: NALP3 inflammasome inhibitors in reconstituted yeast, primary screen, luminescence, uHTS; Yeast reconstituted NLRP3/ASC/caspase-1, beta-gal luminescence, 24 h; inhibition, % at 10 µM; hit rate 0.39% among 330,000; AID 2825, 2010;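 active means inhibition of 50% or more; inactive means inhibition below 50%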;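 further: plate controls were induced DMSO wells for no effect and uninduced yeast grown without galactose for full effect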
tim23-1 inh: growth inhibitors of tim23-1 mutant yeast, primary screen, luminescence, uHTS; S. cerevisiae tim23-1 growth, BacTiter-Glo luminescence, 24 h; hit rate 1.3% among 330,000; inhibition, % at 20 µM; AID 463212, 2010;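 active means growth inhibition of the mutant yeast at or above 50%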;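 further: temperature-sensitive mutant grown at 25 °C; plate controls were DMSO-treated mutant yeast for no effect and medium wells lacking yeast for full effect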
V-ATPase pHluor: regulators of yeast V-ATPase proton pumping, primary screen, pHLuorin cytosolic pH fluorescence | S. cerevisiae | response, % at 10 µM | hit rate 0.37% among 350,000 | AID 504577, 2011; in the data active means response mostly above about 7.3%, no sharp cut-off; inactive means mostly below about 5.4%; further: actives read high
tim10-1 conf: growth inhibitors of tim10-1 mutant yeast, confirmation, single concentration, luminescence, S. cerevisiae; hit rate 56% among 7,400; shares compounds with tim10-1 inh; AID 463213, 2010; S. cerevisiae tim10-1 ts strain growth, BacTiter-Glo, 24 h; inhibition, % at 20 µM;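 active means inhibition of yeast growth at or above a set limit in either of two repeat tests at 20 µM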;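 further: tim10-1 mutant grown at permissive 25 °C to find synthetic lethal compounds; 0% = DMSO yeast wells and 100% = medium wells without yeast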
The depositor's hits bear a star; . = no result given. An excerpt weighted towards active compounds, which were near 4.2% of everything screened.

SMILES	TIM10 inh	NALP1 inh	tim10-1 inh	NALP3 yeast inh	tim23-1 inh	V-ATPase pHluor	tim10-1 conf
O=C(CN1C(=O)/C(=C\c2cccc(Br)c2)Oc2ccccc21)NCCCN1CCOCC1	21	8	44*	-1	32	-8	26
C/C(=N\NC(=O)c1cccnc1)c1ccc(OC2OCCOC2Oc2ccc(/C(C)=N/NC(=O)c3cccnc3)cc2)cc1 (centres undefined)	-5	11	-4	9	12	0	.
CCNc1nnc(CSc2nc3ccccc3s2)s1	31	2	44*	35	45	-5	39*
CC(C)(C)NC(=O)C(c1ccncc1)N(Cc1ccco1)C(=O)c1ccc(-c2ccccc2)[nH]1 (centres undefined)	25	18	52*	15	35	-2	42*
CCC(Oc1ccccc1)C(=O)Nc1ncc([N+](=O)[O-])s1 (centres undefined)	19	-12	42*	21	47	-3	55*
Oc1ccc(C=NNc2ccccn2)c(O)c1	.	.	.	.	.	-2	.
CC(=O)Nc1ccc(C(=O)OCC(=O)c2cccc([N+](=O)[O-])c2)cc1	-1	31	-12	0	11	2	.
CC(C)N(C(=O)N1CCN(c2ccnc3cc(Cl)ccc23)CC1)C(C)C	23	8	40*	12	43	0	29*
Cc1cc(=O)n(-c2ccc3ccccc3n2)[nH]1	13	8	54*	26	12	-1	19
CCCOc1ccc(N2C(=O)CC(SCCN)C2=O)cc1 (centres undefined)	6	2	42*	7	9	-2	24
Cc1ccsc1C(=O)NCCc1ccc(S(N)(=O)=O)cc1	-6	27	-16	3	6	4	.
O=S(=O)(c1ccc(-c2cn3ccccc3n2)cc1)N1CCOCC1	11	-14	26	-13	27	-1	.
CC(C)(C)[C@@H]1C=C(C(=O)NCc2ccccc2)O[C@H](OCc2ccc(CO)cc2)C1	9	4	19	18	23	-4	.
CC(C)C[C@]1(c2ccccc2)ON(c2ccccc2C(F)(F)F)C1=O	3	.	-26	8	21	5	.
CCOC(=O)C1=C(C)N=c2s/c(=C/c3ccccc3)c(=O)n2C1c1ccc(OC)c(OC)c1 (centres undefined)	-12	7	-3	7	13	1	.
COc1ccc(Nc2nc(S(=O)(=O)c3ccc(C)cc3)c(Cl)s2)cc1	17	35	42*	46	30	2	30
Cc1ccccc1NC(=O)c1ccc2c(O)c(S(=O)(=O)c3ccccc3)c(=O)[nH]c2c1	20	2	17	-6	6	3	.
CCOC(=O)N1CCC(NC(=O)c2ccc3c(c2)N=C(C)c2c(C)ccc(C)c2S3)CC1	22	13	44*	26	45	1	3
CCN1CCN(CC(=O)n2c3c(c4ccccc42)CC(C)CC3)CC1 (centres undefined)	-4	20	18	7	9	6	.
O=C(Nc1ccc(Oc2ccccc2)nc1)C1CCN(Cc2ccccc2)CC1	-81	16	-40	19	-88	7	.
CC(C)c1ccc(/C=C/C(=O)CCC(=O)O)cc1	7	12	41*	-1	33	0	24
CCOc1ccc(NC(=O)CCC(=O)NNC(=O)c2ccc(Br)o2)cc1	-9	16	0	10	8	-3	.
O=C(NC(=S)Nc1ccc(N2CCOCC2)cc1)c1cccc(Cl)c1	22	24	41*	25	46	-4	24
Cc1cc(C)c(NC(=O)CN(C)C(C)C(=O)N2CCc3ccccc32)c(C)c1 (centres undefined)	12	.	26	15	23	6	.
CN(CC(=O)O/N=C(\N)c1ccc([N+](=O)[O-])cc1)S(=O)(=O)c1ccc2ccccc2c1	34	7	45*	8	34	-2	47*
CC[C@@]1(C(=O)OC)N[C@H](CN(C)S(=O)(=O)c2ccc(-c3ccccc3)cc2)[C@@H]2C(=O)N(Cc3ccccc3)C(=O)[C@@H]21	18	.	5	4	11	-1	.
CCOC(=O)c1cn[nH]c1NC(=S)Nc1ccc(Cl)cc1	40	1	41*	16	20	1	-27
COc1ccc(C(=O)O/N=C(\C)c2ccccc2)cc1	29	.	19	48	45	-2	.
